TLR4-MyD88 BLA: inhibitors of human TLR4-MyD88 binding; O00206+Q99836; HeLa CL3-4 TLR4/MyD88 BLA complementation, FRET ratio; inhibition, % at 8.4 µM; 200,000 tested, 0.18% active; AID 861; in the data active means inhibition above about 25%
CRFBP-R2 block: antagonists of CRF-binding protein/CRF-R2 receptor complex. HEK293 CRF-R2/CRF-BP, CRF-induced calcium fluorescence. inhibition, % at 11.8 µM. 350,000 tested, 0.59% active;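 active means inhibition of the ligand-induced calcium signal above about 50% at the single tested concentration, limit read from the data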
ABHD5-PLIN5 inh: ABHD5-PLIN5 protein interaction inhibition. Q00G26+Q8WTS1. Split G. princeps luciferase complementation, luminescence, 4 h. inhibition, % at 4 µM. 360,000 tested, 0.78% active;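 active means inhibition above the mean inhibition across every tested compound plus 3 SD, cut at about 22% in these data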
NOD2-RIPK2 inh: blocks binding of human NOD2 to RIPK2; O43353; CHO BLA complementation NOD2-RIPK2, CCF4 ratio; inhibition, % at 4.98 µM; 360,000 tested, 0.38% active; AID 624267; in the data active means inhibition above about 21%
Target sequence (O43353 whole entry, looked up): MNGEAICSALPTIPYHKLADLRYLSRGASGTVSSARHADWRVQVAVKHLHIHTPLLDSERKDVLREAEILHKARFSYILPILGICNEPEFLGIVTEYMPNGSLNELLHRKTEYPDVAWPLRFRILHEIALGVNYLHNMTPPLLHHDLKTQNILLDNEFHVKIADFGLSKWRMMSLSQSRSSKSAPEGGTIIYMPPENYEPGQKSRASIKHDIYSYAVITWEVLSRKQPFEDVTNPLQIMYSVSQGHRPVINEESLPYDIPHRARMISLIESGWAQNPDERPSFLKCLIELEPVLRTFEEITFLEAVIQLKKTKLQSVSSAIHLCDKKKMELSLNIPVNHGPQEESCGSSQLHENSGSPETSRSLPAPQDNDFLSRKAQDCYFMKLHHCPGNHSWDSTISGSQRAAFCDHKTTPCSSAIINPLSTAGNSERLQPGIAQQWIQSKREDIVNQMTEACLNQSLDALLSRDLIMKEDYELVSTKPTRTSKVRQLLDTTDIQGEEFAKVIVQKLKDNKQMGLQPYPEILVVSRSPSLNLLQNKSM
TLR9-MyD88 block: blocks human TLR9 binding to MyD88; Q9NR96+Q99836; CHO BLA complementation TLR9-MyD88, CCF4 FRET ratio; inhibition, % at 4.98 µM; 340,000 tested, 0.21% active; AID 504734;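 active means inhibition above the mean over all tested compounds plus 3 SD, cut at about 21% in these data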
HTR2A ag: agonists of mouse serotonin 5-HT2A receptor (HTR2A) | AID 624169 | P35363 | 360,000 tested, 0.66% active | CHO-K1 mHTR2A beta-arrestin complementation, luminescence; percent of 30 µM serotonin response | activation, % at 7.6 µM;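 active means activation above a run cutoff, the mean activation of all tested compounds plus 3 SD, cut at about 14% in these data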
ABHD5-PLIN5 conf: ABHD5-PLIN5 interaction inhibition, confirmed; shares compounds with ABHD5-PLIN5 inh; AID 651612; inhibition, % at 4 µM; biochemical ABHD5-PLIN5 interaction, luminescence; 2,200 tested, 67% active; in the data active means inhibition above about 23%
HNF4 counter: counter-screen for ABHD5-PLIN5 inhibitors: HNF4 split-luciferase; inhibition, % at 4 µM; shares compounds with ABHD5-PLIN5 inh; HNF4 dimerization, luminescence, biochemical; 2,200 tested, 77% active; AID 651674;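 active means mean inhibition across replicate wells exceeding the computed hit threshold, cut at about 13% in these data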;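 further: light from luciferase halves that rejoin when HNF4 fusion proteins dimerize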
A number is an active result; ! = not confirmed by another sample. The list is not random: actives were taken first. Their share in the collection is about 2.4%.

CNC(=O)CSc1nc2sccc2c(=O)n1-c1ccccc1 was read as CRFBP-R2 block inactive, ABHD5-PLIN5 inh inactive, NOD2-RIPK2 inh inactive, TLR9-MyD88 block inactive and HTR2A ag inactive.
CSCCC(C(=O)NC1CCCC1)n1c(C2CC2)nc2ccccc21 (stereo not given) was read as ABHD5-PLIN5 inh inactive, NOD2-RIPK2 inh inactive and HTR2A ag inactive.
For COc1cccc(NC(=O)CCc2nnc3ccc(NCc4ccco4)nn23)c1 the results were CRFBP-R2 block inactive, ABHD5-PLIN5 inh 29, NOD2-RIPK2 inh inactive, TLR9-MyD88 block inactive, HTR2A ag inactive, ABHD5-PLIN5 conf inactive and HNF4 counter inactive.
Cn1c(NCc2ccccc2O)nc2ccccc21 was read as TLR4-MyD88 BLA inactive, CRFBP-R2 block inactive, ABHD5-PLIN5 inh inactive, NOD2-RIPK2 inh inactive, TLR9-MyD88 block inactive and HTR2A ag inactive.
Cc1cccn2c(=O)c3cc(C(=O)NCCc4ccccc4)c(=N)n(Cc4ccco4)c3nc12 was read as CRFBP-R2 block inactive, ABHD5-PLIN5 inh 26, NOD2-RIPK2 inh inactive, TLR9-MyD88 block inactive, HTR2A ag inactive, ABHD5-PLIN5 conf inactive and HNF4 counter 17.
For CC(=O)OCC1=C(C(=O)O)N2C(=O)[C@@H](NC(=O)CSc3ccncc3)[C@H]2SC1 the results were CRFBP-R2 block inactive, ABHD5-PLIN5 inh inactive, NOD2-RIPK2 inh inactive, TLR9-MyD88 block inactive and HTR2A ag inactive.
CCCNC(=O)C1(C)CCN(C(=O)COCc2ccccc2)C1 (stereo not given) was read as ABHD5-PLIN5 inh inactive, NOD2-RIPK2 inh inactive and HTR2A ag inactive.
Screening N#C/C(=C/c1ccc(N2CCCCC2)o1)C(=O)Nc1ccc2ccccc2c1 returned TLR4-MyD88 BLA inactive, CRFBP-R2 block inactive, ABHD5-PLIN5 inh 26, NOD2-RIPK2 inh inactive, TLR9-MyD88 block inactive, HTR2A ag inactive, ABHD5-PLIN5 conf 37 and HNF4 counter 31.
N#Cc1c(NCCCO)nc(-c2ccco2)c2c1CCCC2 was read as TLR4-MyD88 BLA inactive, CRFBP-R2 block inactive, ABHD5-PLIN5 inh 35, NOD2-RIPK2 inh inactive, TLR9-MyD88 block inactive, HTR2A ag inactive, ABHD5-PLIN5 conf inactive and HNF4 counter 21.
For COc1ccc(NC(=O)/C(C#N)=C\c2ccc(N3CCOCC3)o2)cc1 the results were TLR4-MyD88 BLA inactive, CRFBP-R2 block inactive, ABHD5-PLIN5 inh inactive, NOD2-RIPK2 inh inactive, TLR9-MyD88 block inactive and HTR2A ag inactive.
Screening Cn1c(CCN2CCCC2)nc2cc(NS(=O)(=O)c3ccc(Cl)cc3)ccc21 returned CRFBP-R2 block inactive, ABHD5-PLIN5 inh 27, NOD2-RIPK2 inh inactive, TLR9-MyD88 block inactive, HTR2A ag inactive, ABHD5-PLIN5 conf inactive and HNF4 counter 16.
COc1ccccc1-c1cccc(-c2nc(C(=O)Nc3nccs3)cc3c2[C@H](CCO)N(C(C)=O)C3)c1 was read as ABHD5-PLIN5 inh inactive, NOD2-RIPK2 inh inactive and HTR2A ag inactive.
Cc1cc(C)c2sc(N(CCCN(C)C)C(=O)c3ccc(Br)s3)nc2c1 was read as TLR4-MyD88 BLA inactive, CRFBP-R2 block inactive, ABHD5-PLIN5 inh 23, NOD2-RIPK2 inh inactive, TLR9-MyD88 block inactive, HTR2A ag inactive, ABHD5-PLIN5 conf inactive and HNF4 counter inactive.
Screening O=C(/C(=C\c1ccccc1)c1nc2ccccc2[nH]1)c1ccc(Cl)cc1 returned TLR4-MyD88 BLA inactive, CRFBP-R2 block inactive, ABHD5-PLIN5 inh inactive, NOD2-RIPK2 inh inactive, TLR9-MyD88 block inactive and HTR2A ag inactive.
O=C(NC1CCCCC1)C(c1ccnc2ccccc12)n1c(=O)c(-c2ccco2)nc2ccccc21 (stereo not given) was read as ABHD5-PLIN5 inh 55, NOD2-RIPK2 inh inactive, HTR2A ag inactive, ABHD5-PLIN5 conf 50 and HNF4 counter inactive.
Screening COc1ccccc1CNCC(O)Cn1c2ccccc2c2ccccc21 (stereo not given) returned TLR4-MyD88 BLA inactive, CRFBP-R2 block inactive, ABHD5-PLIN5 inh 35, NOD2-RIPK2 inh inactive, TLR9-MyD88 block inactive, HTR2A ag inactive, ABHD5-PLIN5 conf inactive and HNF4 counter inactive.
Screening Cc1cccc(C)c1-n1nnnc1C(c1ccnc2ccccc12)N1CCN(C(=O)OCc2ccccc2)CC1 (stereo not given) returned ABHD5-PLIN5 inh inactive, NOD2-RIPK2 inh inactive and HTR2A ag inactive.
`CC1CCN(S(=O)(=O)c2ccc(NC(=O)Cn3nnc(-c4ccccc4)n3)cc2)CC1` gave TLR4-MyD88 BLA inactive, CRFBP-R2 block inactive, ABHD5-PLIN5 inh 26, NOD2-RIPK2 inh inactive, TLR9-MyD88 block inactive, HTR2A ag inactive, ABHD5-PLIN5 conf 53 and HNF4 counter inactive.
For CN1CCN(Cc2coc3c(Cl)cc(Cl)cc3c2=O)CC1 the results were CRFBP-R2 block inactive, ABHD5-PLIN5 inh inactive, NOD2-RIPK2 inh inactive, TLR9-MyD88 block inactive and HTR2A ag inactive.
For COc1cc(N=c2ssnc2Cl)c(OC)cc1Cl the results were TLR4-MyD88 BLA inactive, CRFBP-R2 block inactive, ABHD5-PLIN5 inh 41!, NOD2-RIPK2 inh inactive, TLR9-MyD88 block inactive, HTR2A ag inactive, ABHD5-PLIN5 conf 74 and HNF4 counter 106.
`Cc1ccc(S(=O)(=O)c2c(N)n(Cc3ccco3)c3nc4ccccc4nc23)cc1C` gave TLR4-MyD88 BLA inactive, CRFBP-R2 block inactive, ABHD5-PLIN5 inh 28, NOD2-RIPK2 inh inactive, TLR9-MyD88 block inactive, HTR2A ag inactive, ABHD5-PLIN5 conf 52 and HNF4 counter 48.
`COc1cc2c(cc1O)[C@@H]1Cc3cc(OC)c(OC)cc3C(C2)N1C` gave CRFBP-R2 block inactive, ABHD5-PLIN5 inh inactive, NOD2-RIPK2 inh inactive, TLR9-MyD88 block inactive and HTR2A ag inactive.
For CCOC(=O)CC1=C(C(=O)OCC)C(c2cccnc2)C(C#N)=C(N)O1 (stereo not given) the results were TLR4-MyD88 BLA inactive, CRFBP-R2 block inactive, ABHD5-PLIN5 inh inactive, NOD2-RIPK2 inh inactive, TLR9-MyD88 block inactive and HTR2A ag inactive.
Screening COc1ccc(-c2c(C)oc3c(CN4CCCCC4C)c(O)ccc3c2=O)cc1 (stereo not given) returned CRFBP-R2 block inactive, ABHD5-PLIN5 inh inactive, NOD2-RIPK2 inh inactive, TLR9-MyD88 block inactive and HTR2A ag inactive.
For O=C1NC2(CCN(Cc3ccccc3)CC2)Oc2ccccc21 the results were TLR4-MyD88 BLA inactive, CRFBP-R2 block inactive, ABHD5-PLIN5 inh inactive, NOD2-RIPK2 inh inactive, TLR9-MyD88 block inactive and HTR2A ag inactive.
Screening CCC[C@@H](CN1CCC[C@H]1CN1C(N)=NC[C@@H]1Cc1ccccc1)N1C[C@@H]([C@H](C)CC)N(CCc2ccc(Cl)c(Cl)c2)C1=N returned CRFBP-R2 block inactive, ABHD5-PLIN5 inh 26, NOD2-RIPK2 inh inactive, TLR9-MyD88 block inactive, HTR2A ag inactive, ABHD5-PLIN5 conf inactive and HNF4 counter inactive.
For Fc1ccc(-c2nc3ccc(Br)cn3c2Cc2ccsc2)cc1 the results were ABHD5-PLIN5 inh inactive, NOD2-RIPK2 inh inactive and HTR2A ag inactive.

Compound activity as filed in PubChem.
